# An excerpt weighted towards active compounds, which were near 20% of everything screened.
# Pf growth 48h – P. falciparum growth inhibition at 48 hours (one generation). P. falciparum luciferase growth in erythrocytes, 48 h. Potency, µM (doses to about 28.7 µM), without a hit: at the top dose activity change, negative = inhibition, hits mostly inhibitors. 5.9% of 310,000 active; also: potency is read from the fitted curve at half-maximal effect; % is scaled to controls: 0 for no effect and ±100 for the full control effect
#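 Compounds are pin-transferred into medium, infected erythrocytes (2% hematocrit, 0.1% parasitemia final) are added, and plates sit one parasite generation at 37 C in 5% CO2. Detection reagent is then added and luminescence measured.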
# Shiga toxin inh – Shiga toxin inhibition; Vero cells, Shiga toxin protein synthesis inhibition reporter; inhibition, % at 38.7 µM; 9.2% of 290,000 active; in the data active = inhibition mostly above about 28%, no sharp cut-off; inactive = mostly below about 43%; also: 0% is about no effect
# Cycloheximide cs – counter-screen hit for Shiga toxin inhibitors, cycloheximide; cell reporter, cycloheximide protein synthesis inhibition counterscreen; max response, %; 12% of 300,000 active; in the data active = max response mostly above about 13%, no sharp cut-off; inactive = mostly below about 14%; also: read at 38.3 µM for the half of the compounds with a filed dose; 0% is about no effect
# Pf growth 96h – P. falciparum growth inhibition at 96 hour, primary screen for plastid delayed-death inhibitors; AID 504834; P. falciparum luciferase reporter growth, 96 h; 6.9% of 320,000 active; Potency, µM (highest dose often 28.7 µM), without a hit: top-dose activity change, negative = inhibition, most hits filed as inhibitors; also: potency is read from the fitted curve at half-maximal effect; % is scaled to controls: 0 for no effect and ±100 for the full control effect
#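 Luminescence readout: decreased luciferase signal marks inhibited growth of reporter-expressing P. falciparum in infected red cells (2% hematocrit, 0.05% parasitemia final), exposed to compound two generations (96 h, 37 C, 5% CO2).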
# HCMV antiviral – inhibitors of human cytomegalovirus; HFF cells, HCMV-luciferase reporter, 72 h; active compounds read low; activity change, negative = inhibition, % at 57.5 µM; 4.5% of 410,000 active; in the data active = activity change below about -60%; inconclusive = no clear call, values can overlap the other calls; inactive = above about -39%; also: % is scaled to controls: 0 for no effect and ±100 for the full control effect
#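 Human foreskin fibroblasts infected with luciferase-reporter HCMV at MOI 1 PFU/cell, compounds at two doses. Luciferase measured 72 h post infection; normalized to buffer-only basal and Salinomycin (10uM) controls.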
# Active calls of the source: *; ? = inconclusive; . = no result given. Unless noted, calls follow the shape of the dose curve; as a rule, active = well fitted inhibition curve with a large enough effect; inconclusive = small, poorly fitted or top-dose-only effect, or another doubt; inactive = no such curve, though single readings can be large or run the other way.
SMILES,Pf growth 48h,Shiga toxin inh,Cycloheximide cs,Pf growth 96h,HCMV antiviral
CC(Oc1ccc(C(=O)c2ccccc2)cc1)C(=O)Nc1ccc(S(N)(=O)=O)cc1 (configuration not stated),?,-4,10,?,-68*
CC1Cc2ccccc2N1C(=O)/C=C/c1cccc(F)c1 (configuration not stated),251%,87*,45*,293%,19
CCCCN(CCCC)CCNC(=O)c1cn(C)c2ccc(S(=O)(=O)N3CCCC3)cc2c1=O,-19%,1,-3,12µM*,16
C=C1C(=O)OC(CCCCCCCC)C1C(=O)O (configuration not stated),.,-9,-4,.,.
O=C(c1ccc(F)cc1)n1nc(-c2ccccc2)nc1NCc1ccco1,.,.,.,.,34
COc1ccccc1OCCNC(=O)C1CC(=O)N(Cc2ccc(C)cc2)C1 (configuration not stated),?,.,.,-7%,-25
Cc1ccccc1NC(=O)CSc1nnc(-c2cccc(Cl)c2)o1,.,.,.,.,44
CC1CCCCN1Cc1nc2c(c(=O)n(C)c(=O)n2C)n1Cc1ccc(Br)cc1 (configuration not stated),.,.,.,.,-4
C/C(=N\NC(=O)c1cccc(Br)c1)c1cccc(NC(=O)c2ccc(C)o2)c1,65%,42*,28*,40%,16
Cc1cc2nc(-c3cccnc3SCC(=O)NC(C)C)[nH]c2cc1C,194%,66*,79*,67%,75
NC(=O)c1ccccc1N/C=C/C(=O)c1cccs1,128%,45*,44*,40%,122
O=S(=O)(Cc1ccccc1)N1CCc2ccccc21,-14%,34*,13*,.,.
Cc1ccnc(NC(=O)Cc2ccc(-c3ccccc3)cc2)c1,8%,80*,72*,255%,-90*
Cc1ccc(NCC(=O)N/N=C/c2cc(O)ccc2[N+](=O)[O-])cc1,-14%,16,-4,-4%,-1
COc1cc(C(=O)NC(=S)Nc2ccc(NC(=O)c3ccco3)cc2)cc(OC)c1OC,-19%,-2,3,0%,-9
O=C(Nc1ccc2c(c1)OCO2)C1CCN(S(=O)(=O)c2ccc3c(c2)OCCO3)CC1,?,16,-1,30%,?
COc1ccc(C)cc1NC(=O)Cn1c(=O)ccc2cc(S(=O)(=O)N3CCC(C)CC3)ccc21,.,.,.,.,-114*
O=C(CN1CCN(c2ccccc2O)CC1)Nc1ccccc1C(=O)NCCc1ccccc1,-84%,.,.,0%,51
CS(=O)(=O)N1N=C(c2ccc(Br)cc2)CC1c1ccc2c(c1)OCO2 (configuration not stated),199%,83*,45*,95%,.
CC(C)Oc1cccc(C(=O)N/N=C/c2ccoc2)c1,38%,61*,49*,11%,-20
CCN1CCN(c2ccc(NC(=O)COc3ccccc3Cl)cc2)CC1,?,-3,-2,15%,-6
O=C(CSc1ncnc2c1cnn2-c1ccccc1)NC1CCCC1,54%,.,.,62%,-39
Cc1sc2ncnc(N3CCOCC3)c2c1C,7%,-11,-2,.,-66*
COc1ccc(C(=O)C[n+]2cccc3cc(C)ccc32)cc1,15µM*,7,-1,?,1
CC1=C(C(=O)N2CCOCC2)CC(CC(=O)NC(c2ccccc2)c2ccccc2)C(=O)N1CCCN1CCCC1=O (configuration not stated),.,.,.,.,3
SMILES,Pf growth 48h,Shiga toxin inh,Cycloheximide cs,Pf growth 96h,HCMV antiviral
Cc1ccc2c(C)c(C)c(=O)n(C)c2c1,.,.,.,.,-4
COc1cc(Cl)ccc1OCc1cc(C(=O)N2C[C@H]3CC[C@H]2C3)no1,48%,108*,55*,3%,35
COc1ccc(NC(=O)c2c(C)oc3ccc(O)c(CN4CCCCCC4)c23)cc1Cl,.,.,.,.,-94*
CC1CCN(CCc2nc3cc(NC(=O)COc4ccc([N+](=O)[O-])cc4)ccc3n2C)CC1,3.7µM*,-4,7,?,?
CC1CCN(c2nc3c(c(=O)n(C)c(=O)n3C)n2Cc2ccccc2)CC1,13µM*,-14,-2,?,-31
O=C(C1CCN(S(=O)(=O)c2ccc(F)cc2)CC1)N1CCOCC1,11%,0,9,7.4µM*,-14
COc1ccc(-n2nc([N+](=O)[O-])c(=NCc3cccnc3)n2O)cc1,227%,26,65*,?,10
O=C(CC(Cc1ccccc1)C(=O)O)Nc1ccc(F)cc1 (configuration not stated),-16%,-7,-3,2.3µM*,20
CN(C)c1ccc(C(=O)c2ccc(N(C)C)c(N)c2)cc1N,17%,75,28*,-1%,132
CCCn1c(=O)c(C(=O)NNC(=O)c2cccc([N+](=O)[O-])c2)c(O)c2ccccc21,16%,-20,-2,39%,-7
Cc1ccccc1OCC(O)CNCCOc1ccc(C(N)=O)cc1 (configuration not stated),-12%,.,.,-29%,.

# Bioassay records from PubChem BioAssay.
